# Source: PubChem BioAssay (National Center for Advancing Translational Sciences (NCATS))
# Compounds with a hit are over-represented: about 3.9% of the library has one in this group of screens.
# BRCA1 expr up – BRCA1 expression activation; MCF7-BRCA1-FFLuc reporter, luminescence, 48 h; response scale: scaled: vehicle 0%, 10 µM genistein 100%; Potency, µM (highest dose often 46.1 µM), for inactives: at the highest dose activation, most hits filed as activators; hit rate 1.1% among 380,000; further: nearly all actives have a fitted effect of over 80% in size
#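 Compounds are tested at multiple concentrations on MCF7 BRCA1-luciferase reporter cells seeded at 2000 per well; after 48 h, a single luminescence end-point is taken and curves fitted to the normalized data.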
# PLK1 PBD block – blocks phosphopeptide binding to human PLK1 polo-box domain. P53350. Plk1 PBD binding of FITC phosphopeptide, fluorescence polarization. Potency, µM, inactives show max response, negative = inhibition, most hits filed as inhibitors. hit rate 2.8% among 360,000. AID 720504; further: series mostly up to about 57 µM; on the % scale 0 is the no-effect control and ±100 the full control effect; nearly all actives have a fitted effect of over 65% in size
# Target sequence (P53350 whole entry, looked up, the tested form may be a part): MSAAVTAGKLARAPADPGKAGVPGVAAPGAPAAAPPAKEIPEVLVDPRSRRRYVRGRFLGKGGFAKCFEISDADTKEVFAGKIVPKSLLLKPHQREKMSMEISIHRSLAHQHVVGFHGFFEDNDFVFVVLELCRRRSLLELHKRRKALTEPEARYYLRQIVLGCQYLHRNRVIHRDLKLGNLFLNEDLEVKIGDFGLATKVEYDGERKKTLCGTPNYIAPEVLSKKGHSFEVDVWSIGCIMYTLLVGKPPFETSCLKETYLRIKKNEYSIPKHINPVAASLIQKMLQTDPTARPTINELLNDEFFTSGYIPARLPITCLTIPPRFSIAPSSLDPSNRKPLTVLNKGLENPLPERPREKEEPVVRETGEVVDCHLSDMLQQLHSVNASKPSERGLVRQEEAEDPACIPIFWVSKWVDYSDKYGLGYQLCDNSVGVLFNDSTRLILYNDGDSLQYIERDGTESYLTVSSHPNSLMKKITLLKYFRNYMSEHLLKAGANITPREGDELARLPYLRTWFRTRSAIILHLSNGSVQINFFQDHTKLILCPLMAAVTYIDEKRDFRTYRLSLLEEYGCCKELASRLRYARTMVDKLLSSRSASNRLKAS
# VDR inh – blocks the human vitamin D receptor; P11473; VDR-SRC2-3 peptide fluorescence polarization, 2 h; Potency, µM, for the others: max response, negative = inhibition, actives largely listed as inhibitors; hit rate 0.93% among 400,000; AID 504847; further: on the % scale 0 is the no-effect control and ±100 the full control effect
#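 Measured by FP: displacement of SRC2-3 coactivator peptide from VDR by library compounds, following a two-hour ambient incubation.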
# Tb PFK inh – blocks T. brucei phosphofructokinase | O15648 | T. brucei PFK, ADP-Glo luminescence | Potency, µM (titrated, usually from 57.5 µM), without a hit: at the highest dose activity, negative = inhibition, actives largely listed as inhibitors | hit rate 0.17% among 330,000;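 further: 0% = uninhibited 1x PFK enzyme wells and -100% = no-enzyme wells; nearly all actives have a fitted effect of over 60% in size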
#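 PFK 1.25 nM, F6P 0.5 mM, ATP 0.1 mM, 0.1 M TEA pH 8.0, 5 mM MgCl2, 0.01% Tween20, 0.1% BSA; 45 min RT. ADP-Glo readout. qHTS titration up to 57 uM; curves fitted, compounds curve-classed.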
# * = called active by the depositor; ? = inconclusive; . = no result given; ! = not active in a repeat. The call rests on the fitted dose curve; in most records, active means well fitted curve in the direction sought with a large enough effect; inconclusive means small, poorly fitted or top-dose-only effect, or another doubt; inactive means no such curve, though single readings can be large; an effect the other way counts as inactive or inconclusive. Potency means the concentration at half of the fitted maximal effect.
SMILES,BRCA1 expr up,PLK1 PBD block,VDR inh,Tb PFK inh
CC(=O)NNC(=O)c1sc(=S)n2c1[nH]c(=O)c1sccc12,-7%,21µM*,-1%,28%
COCCN1C(=O)N[C@@H](CCc2ccccc2)C(C(=O)OC)=C1C,.,.,-10%,.
Cc1ccc(NC(=O)CN2C(=O)S/C(=C\c3cc(Cl)c(OCC(=O)O)c(Cl)c3)C2=O)cc1,0%,24µM*,71µM*,-2%
CSc1ccc(-c2sc(Nc3ccccc3)n[n+]2-c2ccccc2)cc1,-19%,24µM*,-12%,0%
Cc1cc(C(=O)COC(=O)c2cc(Cl)ccc2N)c(C)n1Cc1ccco1,2.8µM*,-2%,-6%,-12%
CC1CCCCC1NCc1cccc([N+](=O)[O-])c1 (centres undefined),75%,27µM*,-13%,-9%
CN(C(=O)c1cccc(NC(=O)Cc2cccc(NC(=O)C3CCN(C(=O)CCc4ccccc4)CC3)c2)c1)C1CC1,-2%,-12%,-5%,.
CCOC(=O)c1cccc(Nc2nc(C(=O)OCC)nc3ccccc23)c1,.,.,9%,.
CCCC(=O)Nc1nnc(/C=C/c2ccc(OC)cc2)s1,5.6µM*,?,-11%,7%
Cc1ccc(NC(=O)CSc2nc3ccc(NC(=O)c4cccs4)cc3s2)c(C)c1,3%,.,8%,.
COC(=O)c1ccc(CSc2nc3c(cnn3-c3ccc(C)c(C)c3)c(=O)[nH]2)o1,-14%,27µM*,-19%,-2%
CC/C(O)=C1\C(=O)CCCC1=NCCc1c(C)[nH]c2ccc(C)cc12,-1%,30µM*,?,4%
Clc1ccccc1-c1nc(Nc2ccncc2)c2ccccc2n1,.,.,35µM*,.
c1cc2c(cc1CNc1ccc(N3CCOCC3)cc1)OCO2,4.5µM*,.,?,4%
CC1(C)SCC(C(=O)O)NC1=O (centres undefined),-1%,21µM*,-10%,-2%
Cc1cc(S(=O)(=O)Nc2cc3c(cc2N2CCOCC2)n(C)c(=O)n3C)ccc1F,.,.,0%,.
CCCCOc1ccc(CC(=O)NOC)cc1,20%,.,.,.
S=C(c1ccc(N2CCCC2)cc1)N1CCCCC1,28%,8.4µM*,-20%,-1%
NC(=O)c1ccsc1N,.,.,.,-3%
COCCn1c(=O)c(-c2cccc(C#N)c2)nc2cnc(N3CCOCC3)nc21,.,.,-9%,.
CC(=O)Nc1ccc(SCc2c(C)noc2C)cc1,-17%,21µM*,-12%,-4%
c1ccc(N2CCN(c3ncnc4[nH]ncc34)CC2)cc1,.,.,-1%,.
Cc1[nH]n(-c2ccccc2)c(=O)c1C(C[N+](=O)[O-])c1ccc(Br)cc1 (centres undefined),-7%,27µM*,?,-3%
CCC(=O)Nc1ccc(OC)cc1OC,-30%,6.7µM*,?,5%
Cc1[nH]n(-c2ccccc2)c(=O)c1C=Nc1ccc(S(=O)(=O)N=C(N)N)cc1,0%,4%,-10%,-4%
SMILES,BRCA1 expr up,PLK1 PBD block,VDR inh,Tb PFK inh
CC(C)[C@H](NC(=O)c1ccccc1)C(=O)OCC(=O)c1ccc(S(=O)(=O)N2CCCCC2)cc1,-4%,0%,10%,3%
COc1ccccc1C(=O)n1nc(-c2ccco2)nc1SC,5%,11µM*,-9%,-6%
COCCN(C(=O)c1ccccc1F)c1nc(-c2ccc(OC)cc2)cs1,5%,-8%,-3%,3%
CNC(=S)N/N=C(\C)c1ccc(N2CCOCC2)cc1,8.9µM*,?,8%,3%
CN(C)C(=O)COC(=O)c1ccc(S(=O)(=O)NCc2ccco2)cc1,3%,27µM*,-12%,-6%
CC1Sc2ccc(C(=O)NCc3ccccn3)cc2NC1=O (centres undefined),-40%,17µM*,79µM*,?
CCOC(=O)C1CCCN(C(=O)c2nn(-c3ccc(OC)cc3)c(=O)c3c2c2ccccc2n3C)C1 (centres undefined),.,.,-16%,.
COc1ccc(N2C(=O)c3ccccc3S2(=O)=O)cc1,27%,-15%,-11%,1%
CCOc1ccccc1-c1c2cc(O)c(=O)cc-2oc2cc(O)c(O)cc12,-81%,-10%,?,?
CC(C)C/C=C1\CCc2c([nH]c3ccccc23)C1=O,8.9µM*,-9%,1%,2%
COc1ccccc1-n1ccnc1SCC(=O)NCc1ccco1,-4%,24µM*,?,-5%
O=C(NCCc1ccccc1)c1cc(-c2ccco2)on1,?,-4%,12%,-5%
Cc1cccn(Cc2c(F)cccc2Cl)c1=O,-2%,0%,4%,-2%
COc1cccc(/C=C2\SC(=S)N(C(Cc3ccccc3)C(=O)O)C2=O)c1 (centres undefined),0%,34µM*,?,2%
O=C(CSc1ncn[nH]1)c1ccc2c(c1)OCCO2,73%,?,?,-9%
N=C1C(c2ccccc2)=C(O)CN1CCCO,-20%,24µM*,-7%,3%
CC(=O)c1c(C)[nH]c(C(=O)NNC(=O)COc2cc(C)cc(C)c2)c1C,-20%,-1%,-9%,-1%
CNC(=S)Nc1cccc(C(=O)OC)c1,7.1µM*,-6%,1%,1%
CCOc1ccccc1C(=O)NC(C)CCc1ccccc1 (centres undefined),-8%,-1%,2%,.
O=C(Cc1ccc(Br)cc1)c1ccc(O)cc1O,11µM*,-5%,8%,-5%
CC1=C(C(=O)OCC(Br)(Br)Br)C(c2cccc([N+](=O)[O-])c2)NC(=O)N1CCCC(=O)O (centres undefined),14%,-17%,-16%,.
CCc1cccc(CC)c1NC(=O)/C(C#N)=C/c1ccccc1C(F)(F)F,-92%,-25%,50µM*,0%
CC1=C(C(=O)N2CCCCCC2)CC(CC(=O)NC2CCCCC2)C(=O)N1CCC1=CCCCC1 (centres undefined),-13%,-9%,.,.
Cc1cnc(NC(=O)CSc2nnc(COc3ccccc3)o2)s1,-17%,-5%,6%,0%
COc1ccc(Nc2ncnc3sccc23)cc1,7.1µM*,-16%,2%,-2%
SMILES,BRCA1 expr up,PLK1 PBD block,VDR inh,Tb PFK inh
CC1=NN(c2ccc(C)cc2C)C(=O)C1C(c1ccccc1O)C1C(=O)N(c2ccc(C)cc2C)N=C1C (centres undefined),-10%,?,?,3%
Cc1ccc(N(CC(=O)Nc2ccc(Br)c(C)c2)S(=O)(=O)c2cccs2)cc1,-3%,.,-10%,.
S=c1ncc2n[nH]nc2[nH]1,7%,.,.,.
O=C(Nc1cc(F)ccc1F)c1cnn2c1NC(=C1CC1)C=C2C(F)F,-11%,.,.,.
Cc1ccc(NC(=O)c2nnn(-c3cc(C)cc(C)c3)c2N)cc1,113%,-25%,-1%,0%
COc1ccccc1NS(=O)(=O)c1cc(NC(=O)Nc2ccc(Cl)cc2Cl)ccc1N1CCCCC1,-101%,?,-16%,-8%
O=S(=O)(NCCNCC=Cc1ccc(Br)cc1)c1cccc2cnccc12,-41%,.,.,.
CCC(=O)Nc1ccc(NC(=S)NC(=O)c2cc3ccccc3o2)cc1,16%,?,?,-1%
